Source: ChEMBL document CHEMBL4513140, “CO-ADD screening of Lancaster University (UK) compounds” (2021)
Entries with a potency or affinity are not part of this list.

The molecules below were run on Staphylococcus aureus. Details: Concentration 32 ug.mL-1; ASSAY_TEST Inhibition of Bacterial Growth; detection method Absorption (OD600); MEDIA CAMHB; plate type 384well; NBS; CORNING #3640; time 18 hr.
Molecule c1ccc2nc3c4cccnc4c4ncccc4c3nc2c1 has an Inhibition of 8.68%. Work on CC(=NN)c1cc(/C(C)=N/N)cc(/C(C)=N/N)c1 yielded an Inhibition of 18.93%. COC(=O)c1ccc(S)cc1 showed an Inhibition of 8.34%. Molecule CC(=O)c1cc(C(C)=O)cc(C(C)=O)c1 has an Inhibition of 25.72%.

What follows are molecules tested on Escherichia coli. Details: Concentration 32 ug.mL-1; ASSAY_TEST Inhibition of Bacterial Growth; detection method Absorption (OD600); MEDIA CAMHB; plate type 384well; NBS; CORNING #3640; time 18 hr.
Molecule c1ccc2nc3c4cccnc4c4ncccc4c3nc2c1 has an Inhibition of -14.57%. In the case of CC(=NN)c1cc(/C(C)=N/N)cc(/C(C)=N/N)c1, the Inhibition is reported as 9.06%. Molecule COC(=O)c1ccc(S)cc1 has an Inhibition of -21.23%. CC(=O)c1cc(C(C)=O)cc(C(C)=O)c1 gave an Inhibition of -14.66%.
